# According to PubChem BioAssay (EPA / NIEHS):
# Records with an inconclusive call do not appear. Activity calls are given as the source filed them. Rule for the calls: active = hit-call score of the fitted dose curve at least 0.9, where 1 is the maximum; inconclusive = response in the unintended direction; inactive = score below 0.9.
# Assays:
# [1] = molecular target: human LYN Proto-Oncogene, Src family Tyrosine Kinase (LynA), LYN (gene 4067) (UniProt P07948); test: NVS_ENZ_hLynA: NovaScreen (NVS) Enzymatic Assay for human LYN Proto-Oncogene, Src family Tyrosine Kinase (LynA) (AID 2283173)
# Protocol: NVS_ENZ_hLynA is a biochemical, single-readout assay that uses extracted gene-proteins in a cell-free assay. Measurements were taken 1 hour after chemical dosing in a 384-well plate.NVS_ENZ_hLynA is one of one assay component(s) measured or calculated from the NVS_ENZ_hLynA assay. It is designed to make measurements of enzyme activity, a form of enzyme reporter, as detected with fluorescence intensity signals by Fluorescence and electrophoretic mobility shift technology.Data from the assay component NVS_ENZ_hLynA was analyzed into 1 assay endpoint. This assay endpoint, NVS_ENZ_hLynA, was analyzed in the positive analysis fitting direction relative to DMSO as the negative control and baseline of activity. Using a type of enzyme reporter, loss-of-signal activity can be used to understand changes in the enzymatic activity as they relate to the gene LYN. Furthermore, this assay endpoint can be referred to as a primary readout, because this assay has produced multiple assay endpoints where this one serves a enzymatic activity function. To generalize the intended target to other relatable targets, this assay endpoint is annotated to the kinase intended target family, where the subfamily is non-receptor tyrosine kinase. […]
# [2] = molecular target: human Mitogen- and Stress-activated Protein Kinase-1 (Msk1), RPS6KA5 (gene 9252) (UniProt O75582); test: NVS_ENZ_hMsk1: NovaScreen (NVS) Enzymatic Assay for human Mitogen- and Stress-activated Protein Kinase-1 (Msk1) (AID 2283187)
# Summary of the method: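 Recombinant kinase with fluorescent substrate; product separated by electrophoretic mobility shift, read 1 h after dosing. Screened in duplicate at 25 uM; hits (e.g. ≥30% inhibition) tested in concentration–response up to 50 uM. DMSO baseline.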
# [3] = molecular target: human Phosphodiesterase 4A1 (PDE4A1), PDE4A (gene 5141) (UniProt P27815); test: NVS_ENZ_hPDE4A1: NovaScreen (NVS) Enzymatic Assay for human Phosphodiesterase 4A1 (PDE4A1) (AID 2283191)
# Summary of the method: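 Cell-free recombinant human PDE4A1 with fluorescent substrate; product separated by electrophoretic mobility shift, 1 h. Screened at 25 uM, then up to 50 uM in concentration-response; loss of signal fitted against DMSO.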
# [4] = molecular target: human Matrix Metalloproteinase-9 (MMP9), MMP9 (gene 4318) (UniProt P14780); test: NVS_ENZ_hMMP9: NovaScreen (NVS) Enzymatic Assay for human Matrix Metalloproteinase-9 (MMP9) (AID 2283190);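 note: cell-free recombinant MMP9 protease activity read by fluorescent substrate signal; active means inhibition seen as loss of fluorescence signal versus DMSO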
# Summary of the method: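 Cell-free fluorescence-intensity enzyme activity assay using extracted protein, read 1 h after dosing. Loss of signal versus DMSO baseline indicates inhibition; primary screen in duplicate at 25 uM, actives followed up in concentration series.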
# [5] = molecular target: human Matrix Metalloproteinase-2 (MMP2), MMP2 (gene 4313) (UniProt P08253); test: NVS_ENZ_hMMP2: NovaScreen (NVS) Enzymatic Assay for human Matrix Metalloproteinase-2 (MMP2) (AID 2283184)
# Summary of the method: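 Cell-free recombinant MMP2 activity with a fluorescent substrate, read 1 h after dosing. Primary screen in duplicate at 25 uM; actives then run in concentration series; loss of signal fitted versus DMSO.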
# [6] = molecular target: Mitogen-activated protein kinase 3 (Homo sapiens) (UniProt P27361); test: NVS_ENZ_hMAPK3: NovaScreen (NVS) Enzymatic Assay for human Mitogen-Activated Protein Kinase 3 (MAPK 3) (AID 2283177)
# Summary of the method: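 Cell-free enzymatic assay with recombinant protein and specific substrate; fluorescence and electrophoretic mobility shift read-out 1 h after dosing. Primary screen duplicate at 25 uM; actives then run in concentration-response up to 50 uM, loss of signal versus DMSO.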
# [7] = molecular target: cAMP-dependent protein kinase catalytic subunit alpha (Homo sapiens) (UniProt P17612); test: NVS_ENZ_hPKA: NovaScreen (NVS) Enzymatic Assay for human Protein Kinase A (PKA) (AID 2283192)
# Summary of the method: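 Recombinant human PKA with specific fluorescent substrate, product separated by electrophoretic mobility shift, read 1 h after dosing. Primary screen at 25 uM in duplicate; actives then run in concentration-response up to 50 uM, activity relative to DMSO.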
# [8] = molecular target: Collagenase 3 (Homo sapiens) (UniProt P45452); test: NVS_ENZ_hMMP13: NovaScreen (NVS) Enzymatic Assay for human Matrix Metalloproteinase-13 (MMP13) (AID 2283182)
# Summary of the method: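 Recombinant MMP13 cleaving fluorescent substrate, cell-free, measured 1 h after dosing. Primary duplicate screen at 25 uM; actives tested in concentration-response up to 50 uM; loss of signal relative to DMSO.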
# [9] = molecular target: human Matrix Metalloproteinase-7 (MMP7), MMP7 (gene 4316) (UniProt P09237); test: NVS_ENZ_hMMP7: NovaScreen (NVS) Enzymatic Assay for human Matrix Metalloproteinase-7 (MMP7) (AID 2283183)
# Summary of the method: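 Cell-free fluorescence enzymatic assay read 1 h after compound addition, activity loss analyzed against DMSO. Primary duplicate testing at 25 uM; compounds meeting threshold rerun in singleton concentration-response up to 50 uM.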
# [10] = molecular target: human MAP Kinase-Activated Protein Kinase 2 (MAPKAPK2), MAPKAPK2 (gene 9261) (UniProt P49137); test: NVS_ENZ_hMAPKAPK2: NovaScreen (NVS) Enzymatic Assay for human MAP Kinase-Activated Protein Kinase 2 (MAPKAPK2) (AID 2283178)
# Summary of the method: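 Cell-free recombinant human MAPKAPK2 activity measured by fluorescence with electrophoretic mobility shift separation of substrate and product, 1 hr after dosing. Loss of signal versus DMSO; primary screen at 25 uM, concentration-response up to 50 uM.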
# Chain of human Matrix Metalloproteinase-2 (MMP2), MMP2 (gene 4313) (P08253 whole entry, looked up): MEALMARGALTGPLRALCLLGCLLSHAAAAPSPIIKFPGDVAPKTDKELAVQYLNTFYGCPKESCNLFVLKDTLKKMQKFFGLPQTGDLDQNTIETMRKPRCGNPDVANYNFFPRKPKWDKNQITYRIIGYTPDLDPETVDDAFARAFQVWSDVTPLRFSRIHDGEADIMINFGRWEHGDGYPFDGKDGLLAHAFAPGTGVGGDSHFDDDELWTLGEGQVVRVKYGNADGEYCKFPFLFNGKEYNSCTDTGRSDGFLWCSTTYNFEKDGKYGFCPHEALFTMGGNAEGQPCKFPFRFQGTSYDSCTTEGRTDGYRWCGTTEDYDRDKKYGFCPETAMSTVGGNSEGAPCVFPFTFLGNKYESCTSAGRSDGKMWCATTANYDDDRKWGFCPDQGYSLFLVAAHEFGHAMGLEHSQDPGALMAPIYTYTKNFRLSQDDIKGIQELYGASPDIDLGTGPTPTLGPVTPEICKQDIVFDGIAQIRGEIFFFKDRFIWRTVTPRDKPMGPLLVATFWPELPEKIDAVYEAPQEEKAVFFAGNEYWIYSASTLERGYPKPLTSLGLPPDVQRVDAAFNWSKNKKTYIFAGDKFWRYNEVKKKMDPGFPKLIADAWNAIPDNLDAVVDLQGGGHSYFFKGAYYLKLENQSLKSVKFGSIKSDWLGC
# Chain of human Matrix Metalloproteinase-9 (MMP9), MMP9 (gene 4318) (P14780 whole entry, looked up): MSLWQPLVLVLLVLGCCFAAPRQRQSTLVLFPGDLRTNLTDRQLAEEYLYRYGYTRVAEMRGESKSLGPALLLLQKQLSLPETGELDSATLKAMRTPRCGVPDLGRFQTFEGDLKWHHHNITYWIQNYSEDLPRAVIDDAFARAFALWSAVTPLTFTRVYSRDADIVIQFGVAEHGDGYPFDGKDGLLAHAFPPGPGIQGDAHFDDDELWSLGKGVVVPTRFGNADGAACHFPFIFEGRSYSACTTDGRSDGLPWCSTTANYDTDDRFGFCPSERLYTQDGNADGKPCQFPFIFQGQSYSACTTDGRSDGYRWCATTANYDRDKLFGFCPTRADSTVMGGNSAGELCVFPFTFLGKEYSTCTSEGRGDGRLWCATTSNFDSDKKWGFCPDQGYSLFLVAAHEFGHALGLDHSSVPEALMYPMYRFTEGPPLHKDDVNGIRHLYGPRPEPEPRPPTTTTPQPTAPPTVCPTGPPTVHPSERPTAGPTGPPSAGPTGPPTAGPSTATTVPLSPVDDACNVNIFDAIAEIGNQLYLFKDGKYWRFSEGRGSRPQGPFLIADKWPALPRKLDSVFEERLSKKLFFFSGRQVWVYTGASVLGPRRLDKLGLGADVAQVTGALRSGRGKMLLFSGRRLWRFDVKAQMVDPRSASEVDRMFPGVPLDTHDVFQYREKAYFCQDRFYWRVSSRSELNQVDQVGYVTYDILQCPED
# Chain of human Phosphodiesterase 4A1 (PDE4A1), PDE4A (gene 5141) (P27815 whole entry, looked up): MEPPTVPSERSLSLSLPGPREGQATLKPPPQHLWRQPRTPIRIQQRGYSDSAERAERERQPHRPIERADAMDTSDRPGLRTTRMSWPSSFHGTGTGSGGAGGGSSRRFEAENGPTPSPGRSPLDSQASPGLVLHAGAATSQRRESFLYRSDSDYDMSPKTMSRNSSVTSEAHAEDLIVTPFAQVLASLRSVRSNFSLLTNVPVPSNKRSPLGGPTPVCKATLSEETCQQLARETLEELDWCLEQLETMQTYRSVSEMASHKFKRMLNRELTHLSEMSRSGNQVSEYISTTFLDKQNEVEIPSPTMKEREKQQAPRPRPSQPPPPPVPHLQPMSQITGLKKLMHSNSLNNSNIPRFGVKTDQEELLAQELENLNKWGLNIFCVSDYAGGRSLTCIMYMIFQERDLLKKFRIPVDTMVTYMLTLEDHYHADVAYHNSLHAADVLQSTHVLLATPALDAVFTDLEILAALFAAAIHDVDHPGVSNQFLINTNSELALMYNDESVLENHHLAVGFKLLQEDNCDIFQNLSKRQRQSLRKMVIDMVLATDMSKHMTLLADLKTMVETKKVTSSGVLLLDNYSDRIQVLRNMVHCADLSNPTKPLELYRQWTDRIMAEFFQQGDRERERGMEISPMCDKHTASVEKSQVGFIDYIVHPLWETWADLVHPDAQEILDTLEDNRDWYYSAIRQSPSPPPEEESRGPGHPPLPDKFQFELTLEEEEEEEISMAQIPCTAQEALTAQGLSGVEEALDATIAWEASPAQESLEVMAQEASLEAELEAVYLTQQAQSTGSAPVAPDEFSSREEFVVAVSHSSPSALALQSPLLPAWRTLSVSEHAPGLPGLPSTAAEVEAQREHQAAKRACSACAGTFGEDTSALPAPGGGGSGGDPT
# Chain of Mitogen-activated protein kinase 3 (Homo sapiens) (P27361 whole entry, looked up): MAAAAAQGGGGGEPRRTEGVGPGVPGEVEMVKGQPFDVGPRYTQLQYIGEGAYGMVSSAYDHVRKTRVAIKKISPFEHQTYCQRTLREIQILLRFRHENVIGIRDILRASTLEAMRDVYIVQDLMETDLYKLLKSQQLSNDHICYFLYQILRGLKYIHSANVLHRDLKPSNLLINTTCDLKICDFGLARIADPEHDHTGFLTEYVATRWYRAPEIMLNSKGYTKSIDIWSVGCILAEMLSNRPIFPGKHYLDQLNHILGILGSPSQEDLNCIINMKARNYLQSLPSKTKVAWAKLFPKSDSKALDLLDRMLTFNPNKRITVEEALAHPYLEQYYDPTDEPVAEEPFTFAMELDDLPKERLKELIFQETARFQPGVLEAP
# Chain of human Matrix Metalloproteinase-7 (MMP7), MMP7 (gene 4316) (P09237 whole entry, looked up): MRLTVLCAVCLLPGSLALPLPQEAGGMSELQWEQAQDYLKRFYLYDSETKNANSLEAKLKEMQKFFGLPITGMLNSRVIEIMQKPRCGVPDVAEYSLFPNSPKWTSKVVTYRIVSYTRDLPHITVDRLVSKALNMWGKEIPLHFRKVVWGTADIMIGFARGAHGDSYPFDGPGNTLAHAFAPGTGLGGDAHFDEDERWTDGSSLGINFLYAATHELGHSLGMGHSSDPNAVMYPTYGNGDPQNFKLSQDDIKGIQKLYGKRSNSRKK
# Chain of human MAP Kinase-Activated Protein Kinase 2 (MAPKAPK2), MAPKAPK2 (gene 9261) (P49137 whole entry, looked up): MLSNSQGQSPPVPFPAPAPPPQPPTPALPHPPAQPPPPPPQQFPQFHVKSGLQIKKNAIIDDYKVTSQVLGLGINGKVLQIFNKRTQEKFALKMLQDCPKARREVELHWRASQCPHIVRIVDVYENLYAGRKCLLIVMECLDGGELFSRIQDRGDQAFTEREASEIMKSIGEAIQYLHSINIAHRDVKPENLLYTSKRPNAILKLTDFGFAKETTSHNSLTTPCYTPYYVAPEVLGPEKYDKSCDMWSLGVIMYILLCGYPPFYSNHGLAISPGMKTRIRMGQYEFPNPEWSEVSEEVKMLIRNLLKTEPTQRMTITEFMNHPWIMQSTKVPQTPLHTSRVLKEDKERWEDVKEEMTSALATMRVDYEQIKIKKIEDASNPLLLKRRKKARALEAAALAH
# Chain of human LYN Proto-Oncogene, Src family Tyrosine Kinase (LynA), LYN (gene 4067) (P07948 whole entry, looked up): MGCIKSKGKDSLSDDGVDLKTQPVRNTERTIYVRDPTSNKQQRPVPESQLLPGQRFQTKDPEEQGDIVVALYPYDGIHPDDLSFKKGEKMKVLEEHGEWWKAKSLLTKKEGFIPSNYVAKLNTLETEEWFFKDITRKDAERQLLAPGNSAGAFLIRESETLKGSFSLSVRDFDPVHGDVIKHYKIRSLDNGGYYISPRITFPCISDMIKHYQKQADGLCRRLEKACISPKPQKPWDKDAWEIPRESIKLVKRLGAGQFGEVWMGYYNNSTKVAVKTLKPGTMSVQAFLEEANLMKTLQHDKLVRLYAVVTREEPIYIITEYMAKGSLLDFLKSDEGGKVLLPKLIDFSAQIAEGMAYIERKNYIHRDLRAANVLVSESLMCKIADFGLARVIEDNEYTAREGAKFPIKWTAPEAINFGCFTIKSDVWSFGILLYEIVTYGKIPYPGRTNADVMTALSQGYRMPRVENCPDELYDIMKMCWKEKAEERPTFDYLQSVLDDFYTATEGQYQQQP
# Chain of human Mitogen- and Stress-activated Protein Kinase-1 (Msk1), RPS6KA5 (gene 9252) (O75582 whole entry, looked up): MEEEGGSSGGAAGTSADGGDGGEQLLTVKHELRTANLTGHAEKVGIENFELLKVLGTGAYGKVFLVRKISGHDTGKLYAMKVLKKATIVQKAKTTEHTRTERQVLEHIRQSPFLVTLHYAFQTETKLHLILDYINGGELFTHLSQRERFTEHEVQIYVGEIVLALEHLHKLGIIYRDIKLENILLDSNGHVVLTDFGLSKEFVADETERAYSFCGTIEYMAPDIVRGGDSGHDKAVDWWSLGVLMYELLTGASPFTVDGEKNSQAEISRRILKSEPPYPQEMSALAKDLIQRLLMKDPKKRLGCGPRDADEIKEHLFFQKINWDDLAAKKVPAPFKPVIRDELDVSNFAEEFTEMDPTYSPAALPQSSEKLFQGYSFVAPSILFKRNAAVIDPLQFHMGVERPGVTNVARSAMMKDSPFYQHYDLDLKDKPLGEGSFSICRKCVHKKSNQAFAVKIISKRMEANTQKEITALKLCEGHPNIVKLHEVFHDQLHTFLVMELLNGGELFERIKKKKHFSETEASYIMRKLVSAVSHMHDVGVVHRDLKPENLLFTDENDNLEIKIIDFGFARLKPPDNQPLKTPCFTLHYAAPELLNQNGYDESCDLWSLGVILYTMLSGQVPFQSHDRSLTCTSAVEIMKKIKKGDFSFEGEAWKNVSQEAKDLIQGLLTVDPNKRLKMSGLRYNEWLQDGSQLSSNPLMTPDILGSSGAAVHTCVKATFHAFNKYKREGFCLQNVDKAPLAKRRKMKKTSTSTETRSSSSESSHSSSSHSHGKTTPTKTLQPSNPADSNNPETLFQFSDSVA
smiles,measurement,setting,value
CCN(CC)C(=O)c1cc(S(=O)(=O)Cc2ccccc2)c(N2CCC(c3ccccc3)CC2)cc1N(CC)CCN(C)C,outcome,[1],inactive
same,outcome,[2],inactive
same,AC50,[3],9.38 µM (active)
COc1ccc2cc(S(=O)(=O)N[C@H](CC(=O)N[C@H](Cc3ccc(CN4[C@H](C)CCC[C@@H]4C)cc3)C(=O)N(C)C(C)C)c3ccc4c(c3)OCO4)ccc2c1,outcome,[4],inactive
CC(C)(c1cc(Br)c(O)c(Br)c1)c1cc(Br)c(O)c(Br)c1,outcome,[5],inactive
CC/C(=C(/CC)c1ccc(O)cc1)c1ccc(O)cc1,outcome,[6],inactive
same,outcome,[5],inactive
same,outcome,[3],inactive
same,outcome,[7],inactive
O=C(Nc1ccc(Cl)cc1)Nc1ccc(Cl)c(Cl)c1,outcome,[3],inactive
CCCC(=O)OCCC(C)C,outcome,[6],inactive
O=C=NCCCCCCN=C=O,outcome,[4],inactive
COc1cc(C(=O)NC2CCN(C)CC2)ccc1Nc1ncc2c(n1)N(C1CCCC1)CC(F)(F)C(=O)N2C,outcome,[6],inactive
same,AC50,[3],9.1 µM (active)
same,AC50,[7],6.04 µM (active)
CCCCCCCCCCCC[N+](C)(C)C,outcome,[5],inactive
CCN(Cc1cccc(S(=O)(=O)O)c1)c1ccc(C(=C2C=CC(=[N+](CC)Cc3cccc(S(=O)(=O)O)c3)C=C2)c2ccccc2S(=O)(=O)[O-])cc1,AC50,[5],10.3 µM (active)
CC(C)(C)c1csc(-c2cc3cc(OCc4ccccc4CC(=O)O)ccc3o2)n1,outcome,[6],inactive
CN(C)C(=O)C1(N2CCCCC2)CCN(CC[C@@]2(c3ccc(Cl)c(Cl)c3)CN(C(=O)c3ccccc3)CCO2)CC1,outcome,[4],inactive
Cc1c2ccccc2c(C)c2c1ccc1ccccc12,outcome,[8],inactive
COCC(C)OCC(C)OCC(C)O (stereo unspecified),outcome,[8],inactive
same,outcome,[9],inactive
Cc1oc2c(NC(=O)c3c(Cl)cccc3Cl)cccc2c1C(C)(C)O,outcome,[10],inactive
O=CCCCC=O,outcome,[6],inactive
CCOC(=O)O[C@H](C)OC(=O)c1ccc2c(c1)cc(C(=O)NC1CCN(C(C)C)CC1)n2Cc1cc(-c2ccc(Cl)s2)on1,AC50,[8],15.2 µM (active)
same,AC50,[4],30.9 µM (active)
CCCCCCCCOC(=O)c1cc(O)c(O)c(O)c1,outcome,[10],inactive
same,AC50,[8],2.83 µM (active)
same,AC50,[9],22.1 µM (active)
same,AC50,[5],1.47 µM (active)
same,AC50,[4],1.09 µM (active)
